Test results from PubChem BioAssay AID1347074 (Center for Chemical Genomics, University of Michigan, 2019).
Out of some 47,000 compounds screened, about 2,800 (6%) were called active. This is one part of a sample in which actives are shown more often than they occur. Values without a mark were called inactive. Rule as the data show it: active = z-score above about 3 (passing the limit was not always enough); inactive = the rest.

Target: Endoribonuclease Dicer (Homo sapiens) (UniProt Q9UPY3)
Assay: Dicer cleavage of pre-miR-21 blockers – biochemical, cat-ELCCA, chemiluminescence, primary screen (AID 1347074);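 also: plate controls were vehicle for no effect and no enzyme for full effect; higher signal means more uncleaved substrate so more Dicer inhibition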
Conditions: cat-ELCCA pre-miR-21 Dicer processing, at 25 µM, stronger effect = higher value

Endoribonuclease Dicer (Homo sapiens), sequence (Q9UPY3 whole entry, looked up): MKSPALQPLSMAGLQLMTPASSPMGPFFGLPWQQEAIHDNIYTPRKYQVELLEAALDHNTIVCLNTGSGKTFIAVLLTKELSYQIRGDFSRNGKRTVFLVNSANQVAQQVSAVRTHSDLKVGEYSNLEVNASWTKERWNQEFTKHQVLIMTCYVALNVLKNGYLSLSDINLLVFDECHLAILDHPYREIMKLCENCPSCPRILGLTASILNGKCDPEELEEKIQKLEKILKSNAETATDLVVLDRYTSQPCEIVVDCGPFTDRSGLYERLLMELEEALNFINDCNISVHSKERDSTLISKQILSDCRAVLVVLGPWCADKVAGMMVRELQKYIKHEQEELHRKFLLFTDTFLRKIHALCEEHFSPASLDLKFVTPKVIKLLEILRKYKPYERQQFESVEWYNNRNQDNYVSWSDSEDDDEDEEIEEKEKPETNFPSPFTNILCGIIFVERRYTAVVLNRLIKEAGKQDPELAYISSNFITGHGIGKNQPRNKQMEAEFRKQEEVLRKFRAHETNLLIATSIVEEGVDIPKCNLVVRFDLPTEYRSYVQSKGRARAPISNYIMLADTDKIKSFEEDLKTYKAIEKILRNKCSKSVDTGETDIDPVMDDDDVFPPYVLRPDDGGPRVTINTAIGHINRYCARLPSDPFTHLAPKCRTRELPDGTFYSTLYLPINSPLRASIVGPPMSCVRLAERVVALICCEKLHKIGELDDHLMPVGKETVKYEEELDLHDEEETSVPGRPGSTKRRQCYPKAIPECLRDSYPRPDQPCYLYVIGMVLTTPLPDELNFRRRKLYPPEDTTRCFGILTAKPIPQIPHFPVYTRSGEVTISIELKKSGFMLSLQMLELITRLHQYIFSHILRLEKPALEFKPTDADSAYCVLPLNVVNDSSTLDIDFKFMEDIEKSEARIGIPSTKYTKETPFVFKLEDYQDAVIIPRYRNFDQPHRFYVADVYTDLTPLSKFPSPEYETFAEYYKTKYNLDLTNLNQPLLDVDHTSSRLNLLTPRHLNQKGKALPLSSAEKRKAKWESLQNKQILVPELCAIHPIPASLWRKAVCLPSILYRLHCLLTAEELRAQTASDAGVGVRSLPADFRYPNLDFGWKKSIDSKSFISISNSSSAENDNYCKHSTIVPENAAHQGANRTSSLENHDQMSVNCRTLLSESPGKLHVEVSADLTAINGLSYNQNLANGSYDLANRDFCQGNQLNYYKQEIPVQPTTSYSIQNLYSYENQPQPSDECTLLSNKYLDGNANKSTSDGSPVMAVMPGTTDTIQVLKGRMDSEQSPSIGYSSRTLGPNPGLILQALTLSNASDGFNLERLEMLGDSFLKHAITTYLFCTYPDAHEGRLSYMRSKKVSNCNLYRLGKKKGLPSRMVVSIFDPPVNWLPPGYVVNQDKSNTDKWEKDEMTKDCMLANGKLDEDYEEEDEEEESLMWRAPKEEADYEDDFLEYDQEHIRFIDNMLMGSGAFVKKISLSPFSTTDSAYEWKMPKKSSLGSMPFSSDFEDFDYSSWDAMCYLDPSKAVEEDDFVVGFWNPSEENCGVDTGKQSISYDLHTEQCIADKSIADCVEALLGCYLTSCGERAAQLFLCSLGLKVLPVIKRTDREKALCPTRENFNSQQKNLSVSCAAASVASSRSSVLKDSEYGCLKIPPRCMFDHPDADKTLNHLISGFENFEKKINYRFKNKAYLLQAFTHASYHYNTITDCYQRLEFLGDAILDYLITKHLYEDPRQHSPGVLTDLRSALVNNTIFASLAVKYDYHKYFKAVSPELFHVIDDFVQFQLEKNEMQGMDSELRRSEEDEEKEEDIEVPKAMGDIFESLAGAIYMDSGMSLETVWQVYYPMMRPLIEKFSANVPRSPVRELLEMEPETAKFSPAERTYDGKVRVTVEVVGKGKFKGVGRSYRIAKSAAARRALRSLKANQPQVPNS

| Structure (SMILES) | z-score |
| --- | --- |
| COc1cccc(/C=N/NC(=O)c2cc(C)nc3ccc(Br)cc23)c1O | 2.93 |
| Cc1ccc(-c2nnc(NCc3ccccc3)c3ccccc23)cc1S(=O)(=O)N1CCOCC1 | 3.46 (active) |
| O=C(c1ccco1)N1CCC2(Cl)CCCCC2C1c1ccccc1 (stereo not drawn) | -2.84 |
| O=[N+]([O-])c1ccc(S(=O)(=O)c2ccccc2)cc1OS(=O)(=O)c1ccc(Cl)cc1 | 0.46 |
| O=[N+]([O-])c1cc(-c2cnc3ccccc3n2)ccc1Sc1ccccn1 | 15.7 |
| COc1ccc(-c2c(-c3ccccc3)oc3ncnc(N)c23)cc1 | 4.1 (active) |
| NC(=S)N/N=C/c1ccc(Cl)c(Cl)c1 | -1.14 |
| C=CCOc1ccc(C2c3c(oc4ccccc4c3=O)C(=O)N2c2nncs2)cc1 (stereo not drawn) | -1.03 |
| CCOC(=O)c1cc(CC)sc1NC(=O)c1cccc(C(F)(F)F)c1 | 0.82 |
| Clc1ccc(CNc2nc3ccccc3n2CCN2CCOCC2)cc1 | 3.51 (active) |
| Nc1cccc(CCc2nc3ccccc3[nH]2)c1 | 1.56 |
| CCCCc1ccc(S(N)(=O)=O)cc1 | -0.91 |
| O=C1CC(c2ccccc2)CC2=C1C(c1cccc(Cl)c1)Nc1ccccc1N2 (stereo not drawn) | 1.52 |
| N#Cc1ccsc1N1C(=O)c2ccccc2C1=O | 0.31 |
| Cc1ccc(C2Nc3cccc4cccc(c34)N2)cc1 | 3.06 (active) |
| Cc1c2occ(-c3ccccc3)c2cc2c1oc(=O)c1ccccc12 | 2.4 |
| CCCCN1C(=O)C(c2c(C)[nH]n(-c3ccccc3)c2=O)(C(F)(F)F)C2=C1CC(C)(C)CC2=O (stereo not drawn) | -2.96 |
| O=C(O)c1ccc(N2C(=O)CC(N3CCCCC3)C2=O)cc1 (stereo not drawn) | -0.35 |
| O=C1C2=C(Nc3[nH]c(=O)[nH]c(=O)c3C2c2ccc(F)cc2)c2ccccc21 (stereo not drawn) | -3.54 |
| COC(=O)C1=C(c2ccccc2)C(c2ccccc2)=C(C(=O)OC)C1=O | 3.2 (active) |
| CCCCCOC(=O)COc1ccc2c(=O)c(Oc3cccc(C)c3)coc2c1 | -1.17 |
| O=[N+]([O-])c1cc(Br)cnc1Sc1n[nH]c(-c2cccs2)n1 | -0.81 |
| O=C(CC1(O)C(=O)Nc2ccccc21)c1ccc(F)cc1 (stereo not drawn) | -0.42 |
| O=C(NCc1ccc2c(c1)OCO2)c1ccc(Cn2cc(Cl)cn2)cc1 | 1.8 |
| Cc1c(Br)c([N+](=O)[O-])nn1CC(=O)NCCCn1ccnc1 | -0.68 |

| Structure (SMILES) | z-score |
| --- | --- |
| Cc1cc(Br)ccc1Nc1ncnc(N)n1 | 0.67 |
| Brc1ccccc1C1Nc2cccc3cccc(c23)N1 | 5.91 (active) |
| COc1cccc(-c2ccc(-c3noc(-c4cccc(OC)c4)n3)c(OC)n2)c1 | 0.01 |
| CC1(C)CC2(CC(C)(c3csc(Nc4ccccc4)n3)OC2=O)C(=O)O1 (stereo not drawn) | 1.11 |
| N#Cc1cccc(CSc2ncnc(N)n2)c1 | 3.87 (active) |
| COc1ccc(-c2nn3c(-c4ccc(OC)cc4)nnc3c3ccccc23)cc1 | 3.15 (active) |
| COc1cc(C2C3=C(CC(C)(C)CC3=O)NC3=C2C(=O)CC(C)(C)C3)ccc1O | 1.78 |
| CCOC(=O)N/N=C/c1ccccc1Cl | -1.05 |
| CCOC(=O)c1nnn2c1nc(N1CCN(c3ccccc3)CC1)c1ccccc12 | 0.67 |
| COc1ccc(OC)c(NC(=O)Cn2cc(C(=O)C3CC3)c3ccccc32)c1 | 0.03 |
| O=[N+]([O-])c1cccc(C2CC(c3ccccc3)=Nc3ccccc3S2)c1 (stereo not drawn) | -1.81 |
| COc1ccc(-c2nn3c(-c4ccccc4)nnc3s2)cc1OC | -0.95 |
| CSc1sc(C(=O)c2ccc(Cl)cc2)c2c1C(=O)CCC2 | -1.08 |
| Cc1cccc(C)c1NC(=S)NCCC(=O)O | 1.63 |
| O=C1c2oc3ccccc3c(=O)c2C(c2ccccc2F)N1c1nncs1 (stereo not drawn) | -0.05 |
| Cn1ccnc1SCC(=O)Nc1cccc2nsnc12 | -4.69 |
| CN1C(=O)C2(/C(=C(/O)c3ccc(Cl)cc3)C(=O)C(=O)N2CC2CCCO2)c2ccccc21 (stereo not drawn) | 0.79 |
| CCOC(=O)C1=C(C)NC2=C(C(=O)c3ccccc32)C1c1cc(Br)c(OC)c(OC)c1 (stereo not drawn) | 1.14 |
| O=C(CSc1nc2ccccc2nc1N1CCOCC1)Nc1ccccc1 | 1.99 |
| CCOC(=O)C1=C(C)NC2=C(C(=O)c3ccccc32)C1c1ccc(OC(=O)c2ccccc2)cc1 (stereo not drawn) | -1.18 |
| O=c1c(-c2ccc(OC3O[C@H](CO)[C@@H](O)[C@H](O)[C@H]3O)cc2)coc2cc(O)cc(O)c12 (stereo partly drawn) | 0.24 |
| CCOc1ccc(S(=O)(=O)Nc2ccncc2)c(C)c1C | 0.59 |
| CCCCCCC#Cc1cncc(-c2nnc(SCC(=O)Nc3ccccc3)n2C)c1 | 0.64 |
| CCCCSC1=C(C#N)C(=O)NC(C)S1 (stereo not drawn) | 1.98 |
| Cc1ccc(S(=O)(=O)Nc2cccc(-c3cn4ccccc4n3)c2)cc1C | 5.71 (active) |

| Structure (SMILES) | z-score |
| --- | --- |
| CN([C@H]1CCN2CCc3ccccc3C2C1)S(C)(=O)=O (stereo partly drawn) | 3.92 (active) |
| COc1ccc(C(=O)COc2cc3c(C(=O)OC(C)C)c(C)oc3cc2Br)cc1 | 0.17 |
| COCCOC(=O)C1=C(C)NC2=C(C(=O)CC(C)(C)C2)C1c1ccc(Br)cc1 (stereo not drawn) | -0.9 |
| CC(=O)Nc1ccc(C(=O)CSc2nc3nc(C)cc(C)c3c(=O)[nH]2)cc1 | -0.34 |
| Cc1cc2n(n1)C(c1cc(C(C)(C)C)c(O)cc1O)Nc1ccccc1-2 (stereo not drawn) | 3.4 (active) |
| Cc1ccc2nc(CCC(=O)O)[nH]c2c1 | 1.6 |
| COC(=O)c1sc(C(F)(F)F)c(-c2ccccc2)c1S(=O)(=O)N(C)C | 0.21 |
| COC(=O)c1ccc(C2Nc3ccccc3NC3=C2C(=O)CC(c2ccccc2)C3)cc1 (stereo not drawn) | 3.94 (active) |
| O=C1COCC(=O)N1c1ccc(F)cc1F | 2.81 |
| COc1nc(NC(=O)NS(=O)(=O)c2ccccc2C(F)(F)F)nc(C23CC4CC(CC(C4)C2)C3)n1 | -0.58 |
| Oc1ccccc1C1=NN2C(C1)c1cc(Br)ccc1OC2c1ccncc1 (stereo not drawn) | 12.7 (active) |
| CN(C)c1ccc(C2Nc3ccccc3NC3=C2C(=O)CC(c2ccc(Cl)cc2)C3)cc1 (stereo not drawn) | 1.16 |
| O=C1c2ccccc2C(=O)N1CN1CCC(CCCC2CCN(CN3C(=O)c4ccccc4C3=O)CC2)CC1 | 2.46 |
| Cc1cc(C)c(C(=O)NC(=O)Nc2c(Cl)cc(Cl)cc2Cl)c(C)c1 | 0.37 |
| CC(C)Oc1ccc(C2N3CC4(C)CN2CC(C)(C3)C4)cc1 (stereo not drawn) | 2.35 |
| O=C(CSc1nc(-c2ccc(F)cc2)cc(C(F)(F)F)n1)N1CCOCC1 | -0.77 |
| COc1cc(O)ccc1C1Nc2c(C)cc(C)cc2-c2cc(C)nn21 (stereo not drawn) | 2.86 |
| CCOC(=O)Cn1c(Sc2nc3c(c(=O)n(C)c(=O)n3C)n2C)nc2ccccc21 | 2.22 |
| CCOc1cc(C)c(S(=O)(=O)NCc2ccccn2)cc1C | 0.63 |
| COC(NC(=O)c1ccccc1)(C(F)(F)F)C(F)(F)F | -0.72 |
| COc1ccc2[nH]cc(CCC(=O)O)c2c1 | 2.43 |
| Cn1c(=O)c2c(nc(NCCc3ccccc3)n2Cc2ccccc2)n(C)c1=O | -1.91 |
| CCN1C(=O)C2(/C(=C(/O)c3ccc(OC)c(C)c3)C(=O)C(=O)N2CCCOC)c2ccccc21 (stereo not drawn) | 1.63 |
| C1=CC2CC1CC2CN1CCN(Cc2c[nH]c3ccccc23)CC1 (stereo not drawn) | 4.79 (active) |
| CCOC(=O)c1c(NC(=O)C2CCCN2S(=O)(=O)c2ccccc2)sc(C)c1C (stereo not drawn) | 42.8 |

| Structure (SMILES) | z-score |
| --- | --- |
| CCCC1CCc2c(sc(NC(=O)COc3ccc(Cl)cc3)c2C(N)=O)C1 (stereo not drawn) | -0.31 |
| Cc1cc(O)cc(C)c1/C=C1\NC(=O)NC1=O | 0.4 |
| Cn1c(Oc2ccccc2Br)nc2c1c(=O)n(Cc1ccccc1)c(=O)n2C | 5.58 (active) |
| CSCC(CSC)OC(=O)NC(=O)c1c(Cl)cccc1Cl | -0.86 |
| CC(C)Oc1ccccc1Oc1ccc([N+](=O)[O-])cn1 | 14.5 (active) |
| Nc1cc(=O)[nH]c(SCC(=O)Nc2ccccc2F)n1 | 1.47 |
| COc1ccc(Nc2nc3ccccc3nc2NS(=O)(=O)c2ccccc2)cc1OC | 1.78 |
| COc1ccc(-n2ncc(C(=O)NCc3c(Cl)cccc3Oc3ccccc3)c2C)cc1 | -2.95 |
| N#C/C(=C\N1CCc2ccccc21)C(=O)c1cccc(C(F)(F)F)c1 | -2.08 |
| O=C1CC(N2CCN(C(c3ccccc3)c3ccccc3)CC2)C(=O)N1c1cccc(Cl)c1 (stereo not drawn) | -0.21 |
| CCCN1C(=O)C2(/C(=C(/O)c3ccc(F)cc3)C(=O)C(=O)N2CCCN(C)C)c2ccccc21 (stereo not drawn) | -0.34 |
| CCOC(=O)c1c(NC(=O)c2cc3ccccc3o2)sc(C)c1C | 0.8 |
| Cc1cc(OCC(=O)O)cc2c1C(=O)CC(C)(C)O2 | 1.97 |
| O=C(Nc1cccc(Br)c1)c1csc2c1CCCC2 | 5.59 (active) |
| CCc1ccc(C2CC(=O)Nc3n[nH]c(-c4ccc(Cl)cc4)c32)cc1 (stereo not drawn) | 0.45 |
| CCc1ccc(C2C(C(=O)OC)=C(C)NC3=C2C(=O)CC(C)(C)C3)cc1 (stereo not drawn) | 0.1 |
| COc1ccc(CN2CCN(Cc3ccccc3OC)CC2)cc1Br | 3.53 (active) |
| CC(C)c1ccc(C2N3CC4(C)CN2CC(C)(C3)C4)cc1 (stereo not drawn) | 4.83 (active) |
| Cc1ccc2oc(-c3cccc(N4C(=O)c5cccnc5C4=O)c3)nc2c1 | -1 |
| COC(=O)COc1c(C)cc(-c2nn(C)c(=O)c3ccccc23)cc1C | -1.18 |
| O=c1[nH]nc(Sc2ncc(Br)cc2[N+](=O)[O-])n1-c1ccc(Cl)cc1 | -0.78 |
| COc1ccc(-c2cc(C)nc3nc(N)nn23)cc1 | -1.68 |
| O=C(O)CCC(=O)c1ccc2ccccc2c1 | 0.56 |
